Assay [1] deals with Retinoic acid receptor RXR-alpha (Homo sapiens) (UniProt P19793). In words: ATG_RXRa_TRANS: Attagene TRANS-FACTORIAL HepG2 Assay for human Retinoid X Receptor alpha (RXRa) (AID 2283012). The gist of the method:
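Chimeric NR-GAL4 trans-activation in HepG2, 24 h treatment; reporter transcripts quantified by fluorescence on capillary electrophoresis, analysed for upward change from DMSO.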

The target in assay [2] is human Retinoid X Receptor beta (RXRb), RXRB (gene 6257) (UniProt P28702). In words: ATG_RXRb_TRANS: Attagene TRANS-FACTORIAL HepG2 Assay for human Retinoid X Receptor beta (RXRb) (AID 2283013). The gist of the method:
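After a 24 h incubation with test chemical, transfected HepG2 cells carrying NR-Gal4 fusions and GAL4-UAS reporter transcription units yield RNA whose reporter cDNA is FAM-labelled, HpaI-cut and sized by capillary electrophoresis; increases over DMSO are scored.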

Assay [3] deals with human Thyroid Receptor alpha (THRa1), THRA (gene 7067) (UniProt P10827). In words: ATG_THRa1_TRANS: Attagene TRANS-FACTORIAL HepG2 Assay for human Thyroid Receptor alpha (THRa1) (AID 2283014). The gist of the method: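 Transient HepG2 transfection, NR-Gal4 chimera driving GAL4-UAS reporters; 24 h compound exposure; total RNA, oligo(dT) RT, PCR, fluorescent primer extension, capillary electrophoresis. Upward direction vs DMSO control.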

Read-out in assay [4]: Interleukin-1 alpha (IL1a), IL1A (gene 3552)
In words: BSK_BE3C_IL1a: BioMAP Diversity Plus: BE3C Assay for Interleukin-1 alpha (IL1a) Biomarker Activity (AID 2283016; active = hit-call score of the fitted dose curve at least 0.9, where 1 is the maximum; inactive = score below 0.9). Particulars: primary human bronchial epithelial cells; actives raise or lower the signal. The gist of the method:
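Measured in human lung primary bronchial epithelial cells: IL-1a by ELISA at 24 h after dosing, with bidirectional fitting against DMSO.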

Read-out in assay [5]: Monocyte Chemoattractant Protein-1 (MCP1), CCL2 (gene 6347)
The assay can be described thus: BSK_3C_MCP1: BioMAP Diversity Plus: 3C Assay for Monocyte Chemoattractant Protein-1 (MCP1) Biomarker Activity (AID 2283017; active = hit-call score of the fitted dose curve at least 0.9, where 1 is the maximum; inactive = score below 0.9). The following applies: primary human endothelial cells (HUVEC); actives raise or lower the signal. The gist of the method: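 HUVEC, 3C system; 24 h chemical exposure; MCP-1 by ELISA; bidirectional curve fit vs DMSO baseline.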

Read-out in assay [6]: Monocyte Chemoattractant Protein-1 (MCP1), CCL2 (gene 6347)
The assay can be described thus: BSK_4H_MCP1: BioMAP Diversity Plus: 4H Assay for Monocyte Chemoattractant Protein-1 (MCP1) Biomarker Activity (AID 2283018; active = hit-call score of the fitted dose curve at least 0.9, where 1 is the maximum; inactive = score below 0.9). Particulars: primary human endothelial cells (HUVEC); actives raise or lower the signal. The gist of the method: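 Primary human umbilical vein endothelium is exposed to chemical for 24 h before MCP-1 is assayed by ELISA. Concentration-response fitted bidirectionally relative to DMSO.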

Read-out in assay [7]: Human Leukocyte Antigen - DR isotype (HLADR), HLA-DRA (gene 3122)
In words: BSK_3C_HLADR: BioMAP Diversity Plus: 3C Assay for Human Leukocyte Antigen - DR isotype (HLADR) Biomarker Activity (AID 2283019; active = hit-call score of the fitted dose curve at least 0.9, where 1 is the maximum; inactive = score below 0.9;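 as to outcome: ELISA of cell-surface HLA-DR on HUVEC 24 h after dosing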). The following applies: primary human endothelial cells (HUVEC); actives raise or lower the signal. The gist of the method: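 HUVEC, 3C stimulation, 24 h post-dose; HLA-DR by ELISA; bidirectional curve fit vs DMSO baseline; gain or loss of signal scored.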

Read-out in assay [8]: Interleukin-8 (IL8), CXCL8 (gene 3576)
The assay can be described thus: BSK_3C_IL8: BioMAP Diversity Plus: 3C Assay for Interleukin-8 (IL8) Biomarker Activity (AID 2283020; active = hit-call score of the fitted dose curve at least 0.9, where 1 is the maximum; inactive = score below 0.9). Particulars: primary human endothelial cells (HUVEC); actives raise or lower the signal. In short, it runs like this:
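Using DMSO-treated wells as the baseline, bidirectional curve fitting was applied to ELISA-measured IL-8 from human umbilical vein endothelial cultures sampled 24 h after compound addition.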

Read-out in assay [9]: Monokine induced gamma interferon (MIG), CXCL9 (gene 4283)
The assay can be described thus: BSK_3C_MIG: BioMAP Diversity Plus: 3C Assay for Monokine induced gamma interferon (MIG) Biomarker Activity (AID 2283021; active = hit-call score of the fitted dose curve at least 0.9, where 1 is the maximum; inactive = score below 0.9;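 as to AC50: MIG protein level measured by immunoassay in the treated endothelial cultures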). Particulars: primary human endothelial cells (HUVEC); actives raise or lower the signal. In short, it runs like this:
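ELISA-measured MIG in dosed HUVEC 3C cultures at 24 h, analysed by bidirectional fitting with DMSO defining baseline activity.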

In assay [10] the target is human Vitamin D Receptor (VDR), VDR (gene 7421) (UniProt P11473). In words: ATG_VDR_TRANS: Attagene TRANS-FACTORIAL HepG2 Assay for human Vitamin D Receptor (VDR) (AID 2283022). The gist of the method:
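RT-PCR/capillary electrophoresis read-out of reporter mRNA induction in transiently transfected HepG2; 24 h dosing; chimeric NR-Gal4 (TRANS format); gain-of-signal fit against DMSO baseline.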

Assay [11] can be described thus: BSK_3C_SRB: Viability Assessment in the BioMAP Diversity Plus: 3C Assay (AID 2283023; active = hit-call score of the fitted dose curve at least 0.9, where 1 is the maximum; inactive = score below 0.9;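 also: cells read 24 h after compound dosing; fitted both ways against DMSO so a hit may be signal rise or drop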). The following applies: primary human endothelial cells (HUVEC). In short, it runs like this: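 HUVEC, 24 h post-dose; 10% TCA fix, 0.1% SRB stain, A560 nm. Bidirectional curve fit vs DMSO negative control.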
Assay [12] is described as follows: BSK_3C_Vis: BioMAP Diversity Plus: 3C Assay for Morphology Visualization (AID 2283025; active = hit-call score of the fitted dose curve at least 0.9, where 1 is the maximum; inactive = score below 0.9;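 also: fitted both ways so gain or loss versus DMSO counts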;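 as to AC50: light microscopy image of cell morphology used as background control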). Particulars: primary human endothelial cells (HUVEC). In short, it runs like this:
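Light-microscopy morphology readout, 24 h exposure, human primary umbilical vein endothelium; analysed relative to DMSO with bidirectional fitting.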

Read-out in assay [13]: Pselectin, SELP (gene 6403)
In words: BSK_4H_Pselectin: BioMAP Diversity Plus: 4H Assay for Pselectin Biomarker Activity (AID 2283026; active = hit-call score of the fitted dose curve at least 0.9, where 1 is the maximum; inactive = score below 0.9). The following applies: primary human endothelial cells (HUVEC); actives raise or lower the signal. In short, it runs like this: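 Bidirectional fits against DMSO gave the endpoint. Cells: primary human umbilical vein endothelium, chemical-treated for 24 h before ELISA detection of P-selectin.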

Assay [14] can be described thus: BSK_4H_SRB: Viability Assessment in the BioMAP Diversity Plus: 4H Assay (AID 2283027; active = hit-call score of the fitted dose curve at least 0.9, where 1 is the maximum; inactive = score below 0.9;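 also: cells exposed to compound for 24 h before staining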;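 as to AC50: curves fitted both ways versus DMSO so AC50 may be loss or gain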). The following applies: primary human endothelial cells (HUVEC). The gist of the method: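 HUVEC, 24 h post-dose; 10% TCA fix, 0.1% SRB stain, A560 nm. Total protein = overt cytotoxicity, parallel to biomarker read. Bidirectional fit vs DMSO baseline.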
The nature of assay [15]: BSK_BE3C_SRB: Viability Assessment in the BioMAP Diversity Plus: BE3C Assay (AID 2283028; active = hit-call score of the fitted dose curve at least 0.9, where 1 is the maximum; inactive = score below 0.9;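 as to AC50: fitted both ways so AC50 may mark signal gain or loss versus DMSO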). Particulars: primary human bronchial epithelial cells. In short, it runs like this: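 Primary human bronchial epithelium; chemical dosing, 24 h; 10% TCA fix, 0.1% SRB stain, A560; bidirectional fit vs DMSO baseline.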
Read-out in assay [16]: Thrombomodulin, THBD (gene 7056)
The assay can be described thus: BSK_3C_Thrombomodulin: BioMAP Diversity Plus: 3C Assay for Thrombomodulin Biomarker Activity (AID 2283029; active = hit-call score of the fitted dose curve at least 0.9, where 1 is the maximum; inactive = score below 0.9). Particulars: primary human endothelial cells (HUVEC); actives raise or lower the signal. In short, it runs like this: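 In a multiplexed primary-cell system, human umbilical vein endothelium received chemical and was assayed 24 h later for thrombomodulin by ELISA. Parallel cultures were SRB-stained (0.1% SRB after 10% TCA fixation, read at 560 nm) to flag cytotoxicity.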

Read-out in assay [17]: Matrix Metallopeptidase 1 (MMP1), MMP1 (gene 4312)
The assay can be described thus: BSK_BE3C_MMP1: BioMAP Diversity Plus: BE3C Assay for Matrix Metallopeptidase 1 (MMP1) Biomarker Activity (AID 2283024; active = hit-call score of the fitted dose curve at least 0.9, where 1 is the maximum; inactive = score below 0.9). Particulars: primary human bronchial epithelial cells; actives raise or lower the signal. In short, it runs like this:
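In this multiplexed primary-cell system, human bronchial epithelium received chemicals for 24 h before an ELISA for MMP1. Values reflect bidirectional fits normalised to the DMSO baseline.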

Several values for one entry are separate records, joined by “and”; a condition that tells them apart may be missing. Equal values may be shown once. Records with an inconclusive call do not appear. Activity calls are given as the source filed them. The calls were made as follows, unless noted: active = hit-call score of the fitted dose curve at least 0.9, where 1 is the maximum; inconclusive = response in the unintended direction; inactive = score below 0.9.

What is called AC50 is the concentration at which the activity in the assay is half-maximal.

Chain of human Vitamin D Receptor (VDR), VDR (gene 7421) (P11473 whole entry, looked up, the tested form may be a part): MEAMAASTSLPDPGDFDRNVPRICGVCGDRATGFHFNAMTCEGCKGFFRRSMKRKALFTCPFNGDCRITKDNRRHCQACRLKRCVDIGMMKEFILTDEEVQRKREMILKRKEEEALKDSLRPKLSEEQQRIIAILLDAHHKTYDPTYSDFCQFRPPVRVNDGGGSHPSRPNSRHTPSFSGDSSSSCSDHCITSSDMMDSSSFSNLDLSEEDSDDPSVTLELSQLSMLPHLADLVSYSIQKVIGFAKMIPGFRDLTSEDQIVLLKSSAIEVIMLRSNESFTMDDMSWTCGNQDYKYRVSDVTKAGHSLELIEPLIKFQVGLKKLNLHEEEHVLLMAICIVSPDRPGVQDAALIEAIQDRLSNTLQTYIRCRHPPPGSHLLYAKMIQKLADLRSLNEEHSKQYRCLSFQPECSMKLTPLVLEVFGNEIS
Chain of human Thyroid Receptor alpha (THRa1), THRA (gene 7067) (P10827 whole entry, looked up, the tested form may be a part): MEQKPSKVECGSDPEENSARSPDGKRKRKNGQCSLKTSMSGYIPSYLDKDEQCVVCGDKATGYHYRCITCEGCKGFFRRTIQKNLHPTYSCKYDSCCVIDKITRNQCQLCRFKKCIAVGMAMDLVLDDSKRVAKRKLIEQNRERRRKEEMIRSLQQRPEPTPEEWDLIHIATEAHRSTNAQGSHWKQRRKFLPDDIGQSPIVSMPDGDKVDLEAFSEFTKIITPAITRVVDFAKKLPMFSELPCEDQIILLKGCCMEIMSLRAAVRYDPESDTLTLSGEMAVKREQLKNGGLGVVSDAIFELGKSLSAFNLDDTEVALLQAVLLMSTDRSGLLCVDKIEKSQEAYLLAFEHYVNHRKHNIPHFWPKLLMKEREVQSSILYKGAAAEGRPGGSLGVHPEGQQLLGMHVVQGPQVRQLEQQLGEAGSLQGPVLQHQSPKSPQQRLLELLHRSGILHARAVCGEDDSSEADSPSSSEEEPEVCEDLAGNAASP
Chain of human Retinoid X Receptor beta (RXRb), RXRB (gene 6257) (P28702 whole entry, looked up, the tested form may be a part): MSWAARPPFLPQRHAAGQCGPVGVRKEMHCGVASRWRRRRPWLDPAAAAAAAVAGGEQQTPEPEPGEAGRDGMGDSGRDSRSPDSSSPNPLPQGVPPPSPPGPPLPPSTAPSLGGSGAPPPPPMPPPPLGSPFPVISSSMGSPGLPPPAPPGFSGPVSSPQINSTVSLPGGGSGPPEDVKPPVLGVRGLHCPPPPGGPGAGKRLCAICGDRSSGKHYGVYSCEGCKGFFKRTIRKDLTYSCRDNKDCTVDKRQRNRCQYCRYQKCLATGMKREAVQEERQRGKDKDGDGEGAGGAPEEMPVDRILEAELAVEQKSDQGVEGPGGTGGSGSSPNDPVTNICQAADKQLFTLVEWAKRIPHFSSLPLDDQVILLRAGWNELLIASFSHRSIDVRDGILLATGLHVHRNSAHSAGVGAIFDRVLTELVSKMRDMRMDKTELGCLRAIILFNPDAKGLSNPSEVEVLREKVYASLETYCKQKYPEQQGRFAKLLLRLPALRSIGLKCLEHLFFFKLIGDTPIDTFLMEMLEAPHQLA
Chain of Retinoic acid receptor RXR-alpha (Homo sapiens) (P19793 whole entry, looked up, the tested form may be a part): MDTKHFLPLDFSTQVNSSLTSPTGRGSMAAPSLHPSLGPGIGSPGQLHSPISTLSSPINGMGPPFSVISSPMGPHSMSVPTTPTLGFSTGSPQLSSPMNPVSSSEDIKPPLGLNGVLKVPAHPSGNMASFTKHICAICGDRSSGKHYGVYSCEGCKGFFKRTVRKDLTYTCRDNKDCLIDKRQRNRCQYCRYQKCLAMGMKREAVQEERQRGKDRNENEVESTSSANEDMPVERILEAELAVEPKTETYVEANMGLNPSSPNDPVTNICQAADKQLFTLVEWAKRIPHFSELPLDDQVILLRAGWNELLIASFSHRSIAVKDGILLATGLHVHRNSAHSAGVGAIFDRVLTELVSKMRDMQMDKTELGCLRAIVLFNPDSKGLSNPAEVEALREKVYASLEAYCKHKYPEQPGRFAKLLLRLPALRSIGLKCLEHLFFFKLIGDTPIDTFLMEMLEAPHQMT

Take `CCNc1nc(NC(C)(C)C)nc(OC)n1`: the compound was called inactive in [1], in assay [2], in assay [3], in assay [4], in assay [5] and in assay [6]. In addition, the result in [7], in assay [8], in assay [9], in [10], in assay [11] and in assay [12] was inactive. The result in assay [13], in [14], in [15] and in [16] was inactive.

In the case of `CC(C)c1ccc(O)c(C(C)C)c1`, the figures for the AC50 in [1] and in assay [2] were 54.6 µM (active) and 9.23 µM (active), respectively.

Regarding `Cc1c[nH]c(=O)[nH]c1=O`, the result in [1], in assay [2], in [3] and in assay [10] was inactive.

As for `c1ccc(Nc2cccc3ccccc23)cc1`, the half-maximal activity concentration (AC50) was 43.4 µM (active) in [1]; 11.9 µM (active) in [2]; 23.8 µM (active) and 28.6 µM (active) in assay [4]; 33.1 µM (active) and 33.6 µM (active) in assay [5]; 26.1 µM (active) and 21.6 µM (active) in [6]; 38.7 µM (active) and 29.6 µM (active) in assay [7]. Moreover, the AC50 in assay [9] was 36.5 µM (active) and 31.8 µM (active); in assay [11], 31.8 µM (active) and 34 µM (active); in assay [17] it was 8.87 µM (active) and 4.89 µM (active); in assay [13], 35.2 µM (active) and 33 µM (active); in assay [14], 33.3 µM (active) and 35.6 µM (active); in assay [15], 27.4 µM (active) and 28.4 µM (active). Moreover, the compound was classed as inactive in assay [3] and in assay [16].

Turning to `C=CC(C)(O)CC/C=C(\C)CC` (stereo unspecified), the compound was classed as inactive in [1] and in [2].

Take `C=CCOC(=O)c1ccc(C(=O)OCC=C)c(C(=O)OCC=C)c1`: the outcome in [1], in assay [2], in assay [3] and in [10] was inactive.

As for `CCc1cccc(C)c1N`, the result in assay [1] and in [2] was inactive.

On to `C=CC(=O)OCCCCCCOC(=O)C=C`, for which the compound was called inactive in [1], in assay [2], in assay [3], in assay [10], in assay [15] and in assay [16]. The concentration at half-maximal activity (AC50) in assay [4] is 10 µM (active); in [5], 20 µM (active); in [7], 4.69 µM (active); in assay [8] it was 12.3 µM (active); in assay [9], 20 µM (active); in assay [11], 20 µM (active). In addition, the concentration at half-maximal activity (AC50) in [12] was 12.9 µM (active); in [13], 10.3 µM (active); in [14] it was 20 µM (active).

`Cc1ccc(S(=O)(=O)N=C=O)cc1`: the call in assay [1] and in assay [2] was inactive.

For the compound `CCCCOCC(C)O` (stereo unspecified), the outcome in assay [1], in [2], in assay [3] and in [10] was inactive.

For the compound `CCCCCCCCCC[N+](C)(CCCCCCCCCC)CCC[Si](OC)(OC)OC`, the compound was classed as inactive in assay [1], in assay [2], in [3] and in assay [10].

As to `CCCC1CCCC(=O)O1` (stereo unspecified), the compound was called inactive in [1], in [2] and in assay [3].

For `CC(=O)OCC=C(C)C`, the call in assay [1], in [2], in assay [3] and in assay [10] was inactive.

Consider `CCCCCCCC(=O)OCC`, for which the outcome in assay [1] and in assay [2] was inactive.

As for `O=C(OCc1ccccc1)c1ccc(O)cc1`, the outcome in assay [1] and in assay [2] was inactive.

On to `O=C(Nc1ccccc1)c1cc(Cl)ccc1O`, for which the outcome in [1], in assay [2], in [3] and in [10] was inactive.

As to `CCOC(=O)[C@H](O)[C@@H](O)C(=O)OCC`, the result in assay [1], in assay [2], in [3] and in assay [10] was inactive.

`Cn1ccnc1`: the outcome in assay [1], in assay [2], in [3] and in assay [10] was inactive.

Consider `O=C1c2ccccc2C(=O)c2cc(S(=O)(=O)O)ccc21`, for which the outcome in [1] and in [2] was inactive.

Consider `CC1(C)CCC[C@]2(C)[C@H]3CC(=O)O[C@]3(C)CC[C@@H]12`, for which the compound was called inactive in [1] and in assay [2].

Take `Clc1cc(Cl)c(Cl)c(Cl)c1Cl`: the result in assay [1], in assay [3], in [5], in assay [6], in assay [9] and in assay [10] was inactive. Further, the outcome in [11], in assay [12], in [14], in [15] and in assay [16] was inactive. For the same compound, the AC50 is 21.2 µM (active) in assay [2], 20 µM (active) in assay [4], 20 µM (active) in [7] and 34.7 µM (active) in assay [13].

Take `O=c1c(O)c(-c2ccc(O)cc2O)oc2cc(O)cc(O)c12`: the result in assay [1], in [2], in assay [3] and in [10] was inactive.

On to `O=C(O[C@@H]1Cc2c(O)cc(O)cc2O[C@@H]1c1cc(O)c(O)c(O)c1)c1cc(O)c(O)c(O)c1`, for which the result in assay [1], in assay [2], in assay [3] and in assay [10] was inactive.

For `c1ccc(-c2nc3ccccc3[nH]2)cc1`, the result in assay [1], in assay [2] and in assay [3] was inactive.

With `CCCCCCCCCC(C)=O`, the outcome in [1], in [2], in assay [3] and in [10] was inactive.

For `CCC(C)(O)CCCC(C)C` (stereo unspecified), the compound was called inactive in assay [1], in assay [2] and in assay [3].

With `CCCCC1CCC(=O)O1` (stereo unspecified), the call in assay [1] and in assay [2] was inactive.
